Compound activity (PubChem BioAssay)
Rows were chosen to be rich in hits. Some 8.1% of all compounds tested hit in one or more screens of this group.
MCF10A rerep = inducers of DNA re-replication in MCF 10A breast cells | 350,000 compounds, 2.9% hits | Potency, µM (doses to about 46.1 µM), most hits filed as activators | MCF 10A DNA re-replication, Hoechst nuclear intensity, 48 h; note: nearly all actives have a fitted effect of over 50% in size
KB-V1 cytotox = kills drug-selected multidrug resistant KB-V1 cells; KB-V1 MDR cells viability, CellTiter-Glo, 72 h; Potency, µM (top dose mostly 46.1 µM), most hits filed as cytotoxic; 400,000 compounds, 3.4% hits; AID 1347076; note: nearly all actives have a fitted effect of over 60% in size
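Luminescent ATP read-out (CellTiter-Glo, 10 min) measures survival of drug-selected KB-V1 MDR cells after 72 h, 37 degrees C compound exposure. Medium: phenol-red-free DMEM, 10% FBS. Values from fitted concentration-response curves.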
SW480 rereplic = DNA re-replication induction in SW480 cells. SW480 DNA re-replication, Hoechst DNA content imaging, 48 h. Potency, µM (highest dose often 46.1 µM), actives largely listed as activators. 340,000 compounds, 1.8% hits; note: nearly all actives have a fitted effect of over 55% in size
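Image-based DNA-content assay: after two days of treatment, nuclei were labelled with the DNA dye Hoechst and imaged, and hits were compounds raising the count of nuclei showing high fluorescence intensity.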
KB-3-1 tox = KB-3-1 parental cell cytotoxicity; KB-3-1 viability, CellTiter-Glo ATP luminescence, 72 h; Potency, µM (highest dose often 46.1 µM), usual class: cytotoxic; 400,000 compounds, 1.4% hits; note: nearly all actives have a fitted effect of over 60% in size
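Luminescent ATP read-out (CellTiter-Glo) measures survival of drug-naive KB-3-1 cells after 72 h compound exposure at 37 °C. Titration series was screened from lowest to highest concentration, with DMSO vehicle plates as background controls.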
ELG1 DNA repair = blocks ELG1-dependent DNA repair in HEK293T cells | HEK293T ELG1-luciferase reporter, luminescence, 16 h; DNA damage induced by 5-fluorouridine | Potency, µM (doses to about 46.1 µM), most hits filed as inhibitors | 330,000 compounds, 2.3% hits; note: nearly all actives have a fitted effect of over 55% in size
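Cells (2,000 per well) received 5-fluorouridine plus test compound or DMSO and were incubated 16 hr at 37 °C, 5% CO2. Luciferase activity was read by luminescence 30 min after ONE-Glo addition; signal suppression marked inhibition of damage-induced ELG1 function.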
Each line names hits and unclear results; the compound was inactive in the other large screens. Calls come from the whole dose curve; as a rule, active = well fitted curve in the direction sought with a large enough effect; inconclusive = small, poorly fitted or top-dose-only effect, or another doubt; inactive = no such curve, though single readings can be large; an effect the other way counts as inactive or inconclusive.

Cc1ccc(/C(=N\O)c2oc3c(C)c4oc(=O)cc(C)c4cc3c2C)cc1	MCF10A rerep inconclusive, KB-V1 cytotox inconclusive, KB-3-1 tox inconclusive, ELG1 DNA repair 21µM
c1ccc(Nc2scc(-c3ccccc3)[n+]2Cc2ccco2)cc1	KB-V1 cytotox inconclusive, KB-3-1 tox inconclusive, ELG1 DNA repair inconclusive
COc1ccc(C(=O)CC(=O)c2ccccc2O)cc1OC	KB-V1 cytotox inconclusive, ELG1 DNA repair inconclusive
N#C/C(=C\c1cccnc1)c1nc2ccccc2[nH]1	MCF10A rerep inconclusive, KB-V1 cytotox 23µM, SW480 rereplic inconclusive, KB-3-1 tox inconclusive, ELG1 DNA repair inconclusive
CC(C)C(Sc1nc(-c2ccccc2)cc(-c2ccccc2)c1C#N)C(=O)O (stereo unspecified)	MCF10A rerep inconclusive
CCCn1c(SCC(=O)N(C)C2CCS(=O)(=O)C2)nc2sc3c(c2c1=O)CCC3 (stereo unspecified)	KB-V1 cytotox 23µM, SW480 rereplic 18µM
COc1ccccc1CNC(=O)Cn1c(=O)ccc2cc(S(=O)(=O)N3CCC(C)CC3)ccc21	none (no result: MCF10A rerep, SW480 rereplic, ELG1 DNA repair)
CC1(C(=O)NCc2ccccc2Br)CCN1Cc1ccc(-c2ccccn2)cc1 (stereo unspecified)	KB-V1 cytotox 13µM, KB-3-1 tox inconclusive (no result: MCF10A rerep, SW480 rereplic, ELG1 DNA repair)
CCCOc1cccc(C2C(C(=O)c3cc4ccccc4o3)=C(O)C(=O)N2c2cc(C)on2)c1 (stereo unspecified)	MCF10A rerep 5.8µM, KB-3-1 tox inconclusive
CCCC(=O)Nc1nc(C)c(-c2csc(Nc3cc(OC)ccc3OC)n2)s1	ELG1 DNA repair 5.17µM
Cc1ccc(S(=O)(=O)NCc2c(-c3ccccc3)c3cc(Cl)ccc3[nH]c2=O)cc1	none
COc1ccc(OC)c2sc(N(CCCN(C)C)C(=O)CCS(=O)(=O)c3ccccc3)nc12	MCF10A rerep 5.8µM, KB-V1 cytotox inconclusive, SW480 rereplic inconclusive, KB-3-1 tox 16µM, ELG1 DNA repair inconclusive
O=C(Nc1cccc(Cl)c1)NC1CC2CCC1C2 (stereo unspecified)	KB-3-1 tox inconclusive, ELG1 DNA repair inconclusive
CCOC(=O)c1sc2nc(C(C)C)c3c(c2c1N)CC(C)(C)OC3	MCF10A rerep inconclusive, SW480 rereplic inconclusive
CCOC(=O)C(C)OC(=O)C1=C(C)NC(=O)NC1c1ccc2c(c1)OCO2 (stereo unspecified)	none
Fc1ccc(-c2nnc3ccc(N4CCc5ccccc5C4)nn23)cc1	KB-V1 cytotox inconclusive, ELG1 DNA repair 18µM
Cn1nnnc1Sc1ncnc2scc(-c3ccc4c(c3)OCO4)c12	MCF10A rerep 23.1µM
Cc1cc(=O)[nH]c(SCc2cccc(Br)c2)n1	KB-V1 cytotox inconclusive
CCn1c(=O)c(=O)[nH]c2cc(C(=O)N3CCN(Cc4ccc5c(c4)OCO5)CC3)ccc21	MCF10A rerep 5.17µM
O=C(CSc1nnc(-c2ccco2)o1)c1ccc[nH]1	SW480 rereplic inconclusive, KB-3-1 tox inconclusive, ELG1 DNA repair inconclusive
Cc1cc(C)nc(NC2=NCC(=O)N2c2cccc(Cl)c2)n1	KB-V1 cytotox 21µM
CCCCN1C2=C(C(=O)CC(C)(C)C2)C(c2ccccc2)C2=C1c1ccccc1C2=O (stereo unspecified)	MCF10A rerep inconclusive, KB-V1 cytotox inconclusive
COc1ccc(Oc2nc(-c3ccccn3)nc3ccccc23)cc1	KB-V1 cytotox inconclusive, SW480 rereplic inconclusive, KB-3-1 tox inconclusive, ELG1 DNA repair 9.2µM
COc1ccc(S(=O)(=O)N2c3ccccc3OCC2C(C)(C)C)cc1 (stereo unspecified)	none
COc1ccc(-n2c(=O)c3c4c(sc3n3c(SCCC(C)C)nnc23)COC(C(C)C)C4)cc1 (stereo unspecified)	none (no result: MCF10A rerep, SW480 rereplic, ELG1 DNA repair)
Cc1cccc(N(CC(=O)N2CCCC2)S(C)(=O)=O)c1	none
C=CCN(CC=C)c1cnn(-c2nc3ccccc3[nH]2)c(=O)c1Cl	KB-V1 cytotox 4.1µM, ELG1 DNA repair inconclusive
COc1ccc(NC(=O)COC(=O)CC23CC4CC(CC(C4)C2)C3)c([N+](=O)[O-])c1	MCF10A rerep inconclusive, KB-V1 cytotox inconclusive, ELG1 DNA repair inconclusive (no result: SW480 rereplic)
Cc1ccc(C2C(=O)N(C3CCCC3)CC(=O)N2C2CCCCC2)cc1 (stereo unspecified)	KB-V1 cytotox 2.9µM
Cc1cc(=O)[nH]c(SCC(=O)C23CC4CC(CC(C4)C2)C3)c1C#N	MCF10A rerep inconclusive, KB-V1 cytotox 6.51µM, SW480 rereplic inconclusive, KB-3-1 tox inconclusive
O=C(O)C1CC=CCC1C(=O)N1CCN(c2nc(-c3ccccc3Cl)c3cc(Br)ccc3n2)CC1 (stereo unspecified)	MCF10A rerep 23µM, SW480 rereplic 18µM
c1csc(-c2nc(NCC3CCCO3)c3ccccc3n2)c1 (stereo unspecified)	none
CCN(CCNC(=O)Nc1ccc(Cl)cc1)c1ccccc1	MCF10A rerep 18µM, KB-V1 cytotox inconclusive, SW480 rereplic inconclusive, KB-3-1 tox inconclusive, ELG1 DNA repair 5.2µM
COc1ccc(C(CNC(=O)c2cccc(N(C)C)c2)N2CCCC2)cc1 (stereo unspecified)	SW480 rereplic inconclusive
C(=N\Nc1nc2ccccc2s1)/c1ccc2c(c1)OCO2	ELG1 DNA repair inconclusive
